Measured values as given in the antibiotic and cytotoxicity screens of Wong et al. (2023).
In all, about 39,000 compounds went through this assay and about 3,300 (8.5%) were called active. Only a selection was taken, and actives are over-represented in it overall.

test system: HepG2; assay: cytotoxicity call (relative viability < 0.9); details: 10 µM

Row | Compound | cytotoxicity call
1 | C/C=C/c1ccc2c(c1)O[C@H](CN(C)C(=O)c1ccc3c(c1)OCO3)[C@H](C)CN([C@@H](C)CO)S2(=O)=O | inactive
2 | COc1ccc(S(=O)(=O)N(C)C[C@@H]2Oc3cc(C#CC4CCCC4)ccc3S(=O)(=O)N([C@H](C)CO)C[C@H]2C)cc1 | inactive
3 | C[C@H]1CN([C@@H](C)CO)C(=O)c2cc(NS(=O)(=O)c3cn(C)cn3)ccc2O[C@@H]1CN(C)CC1CC1 | inactive
4 | C[C@@H]1CN([C@@H](C)CO)C(=O)Cc2cc(NC(=O)Nc3cccc4ccccc34)ccc2O[C@@H]1CN(C)C(=O)Nc1cccc2ccccc12 | inactive
5 | C[C@H]1CN([C@@H](C)CO)C(=O)c2cccc(NC(=O)Nc3ccc(F)cc3)c2O[C@@H]1CN(C)Cc1ccc(C(F)(F)F)cc1 | inactive
6 | CC(C)NC(=O)Nc1ccc2c(c1)CC(=O)N([C@H](C)CO)C[C@@H](C)[C@@H](CN(C)Cc1ccc(Oc3ccccc3)cc1)O2 | active
7 | C[C@]12C(=O)N(CCCCCO)[C@@H]3C(=O)N(c4ccc(Cl)cc4)CC=C[C@]31O[C@@H]1/C=C\CCCOC(=O)[C@H]12 | inactive
8 | C[C@@H]1CN([C@H](C)CO)S(=O)(=O)c2ccc(C#CC3CC3)cc2O[C@H]1CN(C)C(=O)Cc1ccncc1 | inactive
9 | C[C@@H]1CCCCO[C@@H](CN(C)Cc2ccc(C(F)(F)F)cc2)[C@H](C)CN([C@H](C)CO)C(=O)c2cc(NC(=O)Nc3ccc(F)cc3)ccc2O1 | inactive
10 | CCOC(=O)[C@H]1CSCCN1 | inactive
11 | C[C@H]1CN([C@@H](C)CO)C(=O)c2cccc(NC(=O)c3cnccn3)c2O[C@H]1CN(C)S(=O)(=O)c1ccc(Cl)cc1 | inactive
12 | COc1ccc(NC(=O)Nc2cccc3c2O[C@@H](CN(C)Cc2ccc(C(=O)Nc4ccccc4N)cc2)[C@@H](C)CN([C@@H](C)CO)C3=O)cc1 | inactive
13 | C[C@@H]1CCCCO[C@@H](CN(C)C(=O)Nc2cccc3ccccc23)[C@@H](C)CN([C@H](C)CO)C(=O)c2cc(NS(=O)(=O)c3ccc(F)cc3)ccc2O1 | inactive
14 | COc1ccc(S(=O)(=O)Nc2cccc3c2O[C@H](CN(C)C(=O)NC(C)C)[C@@H](C)CN([C@H](C)CO)C3=O)cc1 | inactive
15 | C[C@H](CO)N1C[C@H](C)[C@@H](CN(C)Cc2ccc(C(=O)O)cc2)Oc2ccc(NC(=O)Cn3cnnn3)cc2CC1=O | inactive
16 | C[C@@H]1CCCCO[C@@H](CN(C)S(=O)(=O)c2ccccc2)[C@@H](C)CN([C@H](C)CO)C(=O)c2cc(NC(=O)NC3CCCCC3)ccc2O1 | inactive
17 | C[C@H](CO)N1C[C@H](C)[C@@H](CN(C)C(=O)C2CCC2)Oc2cc(C#Cc3ccncc3)ccc2S1(=O)=O | active
18 | Cc1ccc(S(=O)(=O)N2C[C@H](O)COC[C@H]3O[C@@H](CC(=O)NCc4ccc(Cl)c(Cl)c4)CC[C@@H]32)cc1 | active
19 | Cc1ccc(S(=O)(=O)Nc2cccc3c2O[C@H](CN(C)C(=O)Nc2cccc4ccccc24)[C@@H](C)CN([C@H](C)CO)C3=O)cc1 | inactive
20 | C[C@@H]1CCCCO[C@H](CN(C)Cc2ccccc2)[C@@H](C)CN([C@@H](C)CO)C(=O)c2cc(NC(=O)Nc3ccc(C(F)(F)F)cc3)ccc2O1 | active
21 | NC(=O)c1ccccc1C(N)=O | inactive
22 | C[C@H]1CN([C@@H](C)CO)C(=O)c2cc(NC(=O)Nc3cccc4ccccc34)ccc2O[C@@H]1CN(C)Cc1ccc(Oc2ccccc2)cc1 | active
23 | O=C(O)c1ccc2c(ccc3nn(-c4ccc(/C=C/c5ccc(-n6nc7ccc8cc(C(=O)O)ccc8c7n6)cc5S(=O)(=O)O)c(S(=O)(=O)O)c4)nc32)c1 | inactive
24 | C[C@H]1CN([C@@H](C)CO)C(=O)Cc2cc(NS(=O)(=O)c3ccccc3)ccc2O[C@H]1CN(C)Cc1ccc2c(c1)OCO2 | inactive
25 | C[C@@H]1CN([C@@H](C)CO)C(=O)c2cccc(NC(=O)c3ccc(-c4nccs4)cc3)c2O[C@H]1CN(C)S(=O)(=O)c1ccc(Cl)cc1 | inactive
26 | C[C@@H]1CN([C@@H](C)CO)C(=O)c2cc(Br)cnc2O[C@@H]1CN(C)S(=O)(=O)c1ccc(F)cc1 | inactive
27 | CC(C)(C)C(=O)OCOP(=O)(COCCn1cnc2c(N)ncnc21)OCOC(=O)C(C)(C)C [listing 1 of 2 here] | active

Row | Compound | cytotoxicity call
28 | COCC#Cc1cnc2c(c1)C(=O)N([C@H](C)CO)C[C@@H](C)[C@H](CN(C)S(=O)(=O)c1cn(C)cn1)O2 | inactive
29 | CC(C)(C)[S@@](=O)N1Cc2cc(C(=O)N3CCCCC3)nc(-c3cccc(C4=CCCC4)c3)c2[C@H]1CCO | inactive
30 | COc1ccc(S(=O)(=O)N(C)C[C@H]2Oc3ccc(NC(=O)CCN4CCOCC4)cc3C(=O)N([C@@H](C)CO)C[C@@H]2C)cc1 | inactive
31 | C[C@@H]1CN([C@H](C)CO)C(=O)Cc2cc(NS(=O)(=O)c3ccc(Cl)cc3)ccc2O[C@H]1CN(C)Cc1ccc(C(F)(F)F)cc1 | active
32 | COc1ccc(NC(=O)Nc2ccc3c(c2)C(=O)N([C@@H](C)CO)C[C@H](C)[C@H](CN(C)Cc2ccc(Oc4ccccc4)cc2)O3)cc1 | inactive
33 | CC(C)CC#Cc1ccc2c(c1)O[C@H](CN(C)Cc1cncnc1)[C@@H](C)CN([C@H](C)CO)S2(=O)=O | inactive
34 | C[C@H]1CC(=O)Nc2c1c(N)nn2C | inactive
35 | CC(C)(C)C(=O)OCOP(=O)(COCCn1cnc2c(N)ncnc21)OCOC(=O)C(C)(C)C [listing 2 of 2 here] | active
36 | C[C@@H]1CN([C@@H](C)CO)C(=O)Cc2cc(NC(=O)Nc3ccc(C(F)(F)F)cc3)ccc2O[C@@H]1CN(C)CC1CCCCC1 | active
37 | CN(C)c1ncnc2c1ncn2[C@H]1O[C@@H](CO)[C@@H](N)[C@@H]1O | active
38 | C[C@H](CO)N1C[C@H](C)[C@@H](CN(C)Cc2ccc3c(c2)OCO3)OCCCC[C@H](C)Oc2ccc(NC(=O)Nc3cccc4ccccc34)cc2C1=O | inactive
39 | C[C@H]1CN([C@@H](C)CO)C(=O)Cc2cc(NC(=O)CCN3CCOCC3)ccc2O[C@@H]1CN(C)S(=O)(=O)c1cccs1 | inactive
40 | Cc1ccc(S(=O)(=O)N(C)C[C@@H]2OCCCC[C@H](C)Oc3ccc(NS(=O)(=O)c4ccc(Cl)cc4)cc3C(=O)N([C@@H](C)CO)C[C@@H]2C)cc1 | active
41 | C[C@H](CO)N1C[C@H](C)[C@H](CN(C)CC2CCCCC2)OCCCC[C@H](C)Oc2ccc(NC(=O)C3CCCCC3)cc2C1=O | inactive
42 | COc1ccc(S(=O)(=O)N(C)C[C@@H]2Oc3ccc(NC(=O)NC(C)C)cc3C(=O)N([C@H](C)CO)C[C@H]2C)cc1 | inactive
43 | Cc1ccc(S(=O)(=O)Nc2ccc3c(c2)C(=O)N([C@H](C)CO)C[C@@H](C)[C@H](CN(C)C(=O)Nc2cccc4ccccc24)OCCCC[C@H](C)O3)cc1 | active
44 | C[C@H]1CN([C@@H](C)CO)C(=O)c2c(c3ccccc3n2C)-c2ccccc2CO[C@@H]1CN(C)S(C)(=O)=O | inactive
45 | CCCN(CCC)S(=O)(=O)c1ccc(C(=O)N(c2cccc(SC)c2)[C@H]2OC(=O)c3ccccc32)cc1 | inactive
46 | C[C@H](CO)N1C[C@H](C)[C@H](CN(C)Cc2ccc(Oc3ccccc3)cc2)Oc2ccc(NC(=O)Nc3ccccc3)cc2CC1=O | inactive
47 | COc1ccc(CN(C)C[C@H]2OCCCC[C@@H](C)Oc3ccc(NS(=O)(=O)c4ccc(OC)cc4)cc3C(=O)N([C@H](C)CO)C[C@H]2C)cc1 | inactive
48 | O=C1O[C@@H](c2ccccc2)[C@@H](c2ccccc2)N2[C@@H](c3ccccc3OCCO)[C@]3(C(=O)Nc4ccc(C#CC5(O)CCCCCC5)cc43)[C@@H](C(=O)O)[C@H]12 | inactive
49 | C[C@H]1CN([C@@H](C)CO)C(=O)c2cc(C#CC3(O)CCCC3)cnc2O[C@@H]1CN(C)C(=O)Nc1ccc2c(c1)OCO2 | inactive
50 | Cc1noc(C)c1NC(=O)Nc1ccc2c(c1)C(=O)N([C@@H](C)CO)C[C@H](C)[C@@H](CN(C)Cc1ccncc1)OCCCC[C@H](C)O2 | inactive
51 | C[C@@H]1CCCCO[C@H](CN(C)Cc2ccc(Cl)c(Cl)c2)[C@@H](C)CN([C@H](C)CO)C(=O)c2cc(NS(=O)(=O)c3ccc(F)cc3)ccc2O1 | inactive
52 | O=C(C[C@@H]1C[C@@H]2c3cc(NC(=O)NC4CCCC4)ccc3O[C@@H]2[C@@H](CO)O1)NCc1ccc2c(c1)OCO2 | inactive
53 | C=CCN(Cc1ccccc1)C(=O)[C@@H]1N(CCOCCO)C(=O)[C@@H]2[C@H](C(=O)O)[C@@H]3C=C[C@@]21O3 | inactive
54 | CC(C)(C)[S@@](=O)N1Cc2cc(C(=O)N3CCc4ccccc4C3)nc(-c3cccc(-c4cncnc4)c3)c2[C@H]1CCO | inactive
